# The full list was thinned out, with hits kept by preference.
# DUX4 inh: blocks DUX4-driven transcriptional activation | 293T-iDUX4 ZSCAN4-Gaussia luciferase reporter, 24 h; hits give low values | activity change, negative = inhibition, % (concentration not given with the values) | actives 0.8% (n = 37,000);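 active = mean inhibition of at least 10% in the main channel, exceeding the control channel by a set limit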;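 also: 0% = median of neutral control wells and -100% = median of positive control wells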
# * = called active by the depositor; ! = not active in a repeat.
SMILES,DUX4 inh
COc1ccc(NC(=O)N2CCCCN3[C@H](CO)[C@@H](c4ccc(C#CCC(C)C)cc4)[C@@H]3C2)cc1,-17.3*
OC[C@H]1[C@@H](c2ccc(C#CC3(O)CCCC3)cc2)[C@H]2CN(Cc3ccncc3)CCCCN21,14.9
Cc1ccccc1-c1ccc(C2[C@H]3CNC[C@@H]2N3S(=O)(=O)c2ccc(F)cc2)cc1 (stereo partly drawn),1.5
O=C(C[C@H]1CC[C@@H]2[C@H](COC[C@H](O)CN2Cc2ccc(F)cc2)O1)NCCc1ccccc1,2.7
C[C@H](CO)N1C[C@H](C)[C@@H](CN(C)S(=O)(=O)c2ccc(C#N)cc2)OCc2ccccc2-c2ccccc2C1=O,10.0
COc1ccc2c3c(n(C)c2c1)[C@@H](CO)N(C(=O)C1CCOCC1)CC31CN(C)C1,10.7
C[C@H]1CN([C@@H](C)CO)C(=O)c2c(c3ccccc3n2C)-c2ccccc2CO[C@@H]1CN(C)Cc1ccc(-c2ccccc2)cc1,-41.4*
O=S(=O)(c1ccccc1)N1CCCCN2[C@H](C1)[C@@H](c1ccc(-c3ccccc3)cc1)[C@@H]2CO,14.6
CCN1[C@@H]2c3ccc(/C=C/c4ccccc4)c(=O)n3C[C@H]1[C@H](CO)[C@H]2C(=O)NC1Cc2ccccc2C1,-3.8
O=C(c1cccc(F)c1)N1CCCCN2[C@H](CO)[C@H](c3ccc(-c4ccccc4)cc3)[C@H]2C1,2.5
C/C=C/c1ccccc1[C@@H]1[C@@H](C#N)N(C(=O)c2cccnc2)[C@@H]1CO,5.1
COc1ccccc1C#Cc1ccc([C@@H]2[C@H]3CN(CCC(F)(F)F)CCCCN3[C@H]2CO)cc1,-29.7*
Cc1ccccc1S(=O)(=O)N1CCCCN2[C@H](CO)[C@@H](c3ccc(-c4cccc(F)c4)cc3)[C@@H]2C1,-19.6*
OC[C@H]1[C@@H](c2ccc(C#Cc3ccccc3F)cc2)[C@@H]2CN(Cc3cncnc3)CCCCN12,1.5
C[C@H]1CN([C@@H](C)CO)C(=O)c2c(c3ccccc3n2C)-c2ccccc2CO[C@@H]1CN(C)Cc1ccncc1,5.3
C[C@@H]1CN([C@@H](C)CO)S(=O)(=O)c2ccc(-c3cccc(C(=O)N(C)C)c3)cc2O[C@H]1CN(C)Cc1ccc2c(c1)OCO2,-0.7
C[C@H](CO)N1C[C@H](C)[C@H](CN(C)Cc2ccccc2C(F)(F)F)OCc2ccccc2-c2c(n(C)c3ccccc23)C1=O,-59.4*
COc1ccc(C#Cc2ccc([C@H]3[C@H]4CN(C(=O)Nc5ccccc5F)CCCCN4[C@H]3CO)cc2)cc1,-6.1
Cc1ccccc1S(=O)(=O)N1C[C@H](O)COC[C@@H]2O[C@@H](CC(=O)NCCc3ccccc3)CC[C@H]21,-0.1
O=C(c1ccc(F)cc1)N1C[C@@H]2N[C@H](C1)C2c1ccc(-c2cccnc2)cc1 (stereo partly drawn),-7.8
COc1cccc(-c2ccc(C3[C@@H]4CN(S(=O)(=O)c5cccc(Cl)c5)C[C@H]3N4)cc2)c1 (stereo partly drawn),-6.7
O=C(c1cccc(F)c1)N1CCCCN2[C@H](CO)[C@@H](c3ccc(-c4ccccc4)cc3)[C@H]2C1,3.2
C[C@@H]1CN([C@H](C)CO)C(=O)c2c(c3ccccc3n2C)-c2ccccc2CO[C@H]1CN(C)Cc1ccc(C(F)(F)F)cc1,3.3
C[C@@H]1CN([C@H](C)CO)C(=O)c2c(c3ccccc3n2C)-c2ccccc2CO[C@@H]1CN(C)Cc1ccc(Cl)c(Cl)c1,-18.7*
CCCC#Cc1ccc([C@H]2[C@H](CO)N3CCCCN(CC4CCOCC4)C[C@@H]23)cc1,12.1
SMILES,DUX4 inh
COc1cccc(-c2ccc(C3[C@@H]4CN(S(=O)(=O)c5ccccc5)C[C@H]3N4)cc2)c1 (stereo partly drawn),-20.4*
COc1ccc(S(=O)(=O)Nc2ccc3c(c2)C(=O)N([C@@H](C)CO)C[C@@H](C)[C@@H](CN(C)C(=O)NC2CCCCC2)O3)cc1,-2.9
C/C=C/c1ccc([C@H]2[C@H](CO)N(S(=O)(=O)Cc3ccccc3)C23CN(C(=O)C2CCOCC2)C3)cc1,-2.8
COc1ccc2c3c(n(C)c2c1)[C@@H](CO)N(C(=O)c1ccccc1)CC31CN(C(C)=O)C1,11.5
N#Cc1cccc(-c2ccc3c(c2)[C@@H]2[C@@H](CCN2S(=O)(=O)c2ccccc2)[C@@H](CO)N3)c1,-4.5
O=C(C[C@@H]1CC[C@@H]2[C@H](COC[C@@H](O)CN2Cc2ccncc2)O1)NCc1ccccc1Cl,5.1
Cc1cccc(S(=O)(=O)N2C[C@@H]3N[C@H](C2)C3c2ccc(-c3ccccc3C)cc2)c1 (stereo partly drawn),-72.6*!
COc1ccc(NC(=O)N2CCCCN3[C@@H](CO)[C@H](c4ccc(C#CCC(C)C)cc4)[C@@H]3C2)cc1,-0.9
CC(C)C#Cc1ccc([C@@H]2[C@@H](CO)N3CCCCN(C(=O)c4ccc(F)cc4)C[C@H]23)cc1,0.1
CCCC#Cc1ccc([C@@H]2[C@H](CO)N3CCCCN(S(=O)(=O)Cc4ccccc4)C[C@@H]23)cc1,-8.6
CO[C@H]1CN(C)C(=O)c2ccc(NC(C)=O)cc2OC[C@@H](C)N(Cc2cccnc2)C[C@@H]1C,0.0
CN(C)C(=O)c1ccc(-c2ccc([C@@H]3[C@@H](CO)N4CCCCN(CCC(F)(F)F)C[C@@H]34)cc2)cc1,11.1
O=C(Nc1ccccc1)N1C[C@@H]2N[C@H](C1)C2c1ccc(-c2cccnc2)cc1 (stereo partly drawn),-52.2*
COc1cccc(CN2[C@H](CO)[C@@H](c3ccccc3)C23CN(C(=O)C2CC2)C3)c1,-6.4
COc1cccc(S(=O)(=O)N2C[C@@H]3N[C@H](C2)C3c2ccc(-c3ccccc3F)cc2)c1 (stereo partly drawn),-68.6*!
COc1ccc2c3c(n(C)c2c1)[C@@H](CO)N(C(=O)c1ccccc1)CC31CN(C)C1,5.9
O=C(NCc1ccccc1F)[C@@H]1[C@@H](CO)[C@@H]2Cn3c(cccc3=O)[C@@H]2N1CC1CC1,10.0
COc1ccc(NC(=O)N2CC3(C2)CN(C(=O)C2CCC2)[C@H](CO)c2c3c3ccc(OC)cc3n2C)cc1,9.8
C[C@H]1CN([C@@H](C)CO)C(=O)c2c(c3ccccc3n2C)-c2ccccc2CO[C@@H]1CN(C)Cc1ccc(C(F)(F)F)cc1,-48.5*
Cc1noc(C)c1NC(=O)N(C)C[C@H]1Oc2ccc(NC(=O)CCN3CCOCC3)cc2CC(=O)N([C@@H](C)CO)C[C@H]1C,1.4
O=S(=O)(c1ccccc1)N1CCCCN2[C@H](CO)[C@H](c3ccc(C#CC4CCCC4)cc3)[C@H]2C1,-19.4*
C[C@@H]1CCCCO[C@@H](CN(C)Cc2ccc(C(=O)Nc3ccccc3N)cc2)[C@@H](C)CN([C@H](C)CO)C(=O)c2cc(NS(=O)(=O)c3cn(C)cn3)ccc2O1,1.8
CN1CCCCN2[C@H](CO)[C@H](c3ccc(C#CC4(O)CCCC4)cc3)[C@@H]2C1,25.0
C[C@@H](O)C#Cc1ccc([C@H]2[C@H]3CN(S(=O)(=O)c4ccccc4)CCCCN3[C@H]2CO)cc1,1.6
CC(C)OC(=O)N(C)C[C@H]1OCc2ccccc2-c2c(n(C)c3ccccc23)C(=O)N([C@H](C)CO)C[C@H]1C,1.0
SMILES,DUX4 inh
COc1ccc2c3c(n(C)c2c1)[C@@H](CO)N(C)CC31CN(C(=O)Nc2cccc(F)c2)C1,9.6
C[C@@H]1CN([C@@H](C)CO)C(=O)c2c(c3ccccc3n2C)-c2ccccc2CO[C@@H]1CN(C)Cc1ccc(Cl)c(Cl)c1,11.6
CO[C@H]1CN(C)C(=O)c2cc(NC(=O)C3CC3)ccc2OC[C@@H](C)N(CC2CC2)C[C@@H]1C,0.5
O=C1CNC[C@@H]2[C@H](c3ccc(C#CC4CCCCC4)cc3)[C@@H](CO)N12,1.5
OC[C@H]1[C@@H](c2ccc(C#Cc3ccccc3F)cc2)[C@H]2CN(Cc3cncnc3)CCCCN21,8.6
CCCC(=O)Nc1ccc2c(c1)C(=O)N(C)[C@@H]1CC[C@@H](CC(=O)N3CCCCC3)O[C@@H]1CO2,2.7
O=S(=O)(c1ccccc1)N1CCCCN2[C@H](CO)[C@@H](c3ccc(C#CC4CCCC4)cc3)[C@@H]2C1,7.3
